# From the supplement of paper PMC9694430
# Structures can show the parent of a compound that is named as a salt.
# Key:
# Test in all cases: thermal shift delta Tm vs DMSO control; higher = stronger stabilization (binding)
# Conditions in all cases: 12.5 µM; protein concentration 2 µM
# LOC_OS01G01410-cb001 = tested on: LOC_OS01G01410-cb001
# Method in brief: (§1)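 Heating from 25°C to 95°C at 0.05°C/s, fluorescence was recorded for 19.5 μl wells of 2 μM E. coli-expressed, purified rice kinase domain in 100 mM potassium phosphate pH 7.5, 150 mM NaCl, 10% glycerol and 5 × SYPRO Orange with compound in DMSO. Boltzmann fits gave melting temperatures for this differential scanning fluorimetry assay. The shift reported is the mean of three replicates against the DMSO-only protein.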
# LOC_OS01G02750-cb003 = tested on: LOC_OS01G02750-cb003
# Method in brief: as §1
# LOC_OS01G10900-cb004 = tested on: LOC_OS01G10900-cb004
# Method in brief: as §1
# LOC_OS01G13800-cb001 = tested on: LOC_OS01G13800-cb001
# Method in brief: as §1
# LOC_OS01G14860-cb001 = tested on: LOC_OS01G14860-cb001
# Method in brief: as §1
# LOC_OS01G21960-cb002 = tested on: LOC_OS01G21960-cb002
# Method in brief: as §1
# LOC_OS01G39600-cb002 = tested on: LOC_OS01G39600-cb002
# Method in brief: as §1
# LOC_OS01G48390-cb002 = tested on: LOC_OS01G48390-cb002
# Method in brief: as §1
# LOC_OS01G51400-cb002 = tested on: LOC_OS01G51400-cb002
# Method in brief: as §1
# LOC_OS01G52050-cb004 = tested on: T1, LOC_OS01G52050-cb004
# T1 sequence (whole entry): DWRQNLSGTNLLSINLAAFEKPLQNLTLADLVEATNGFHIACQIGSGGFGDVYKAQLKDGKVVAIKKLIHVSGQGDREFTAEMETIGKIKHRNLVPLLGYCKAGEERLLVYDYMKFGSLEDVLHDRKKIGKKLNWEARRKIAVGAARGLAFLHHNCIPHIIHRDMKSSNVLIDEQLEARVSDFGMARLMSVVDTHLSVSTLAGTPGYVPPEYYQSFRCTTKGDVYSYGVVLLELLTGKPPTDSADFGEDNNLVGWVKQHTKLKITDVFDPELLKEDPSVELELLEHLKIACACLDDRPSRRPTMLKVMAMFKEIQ
# Method in brief: as §1
# LOC_OS01G57100-cb003 = tested on: LOC_OS01G57100-cb003
# Method in brief: as §1
# LOC_OS01G60330-cb001 = tested on: LOC_OS01G60330-cb001
# Method in brief: as §1
# LOC_OS01G60700-cb002 = tested on: LOC_OS01G60700-cb002
# Method in brief: as §1
# LOC_OS01G63280-cb003 = tested on: LOC_OS01G63280-cb003
# Method in brief: as §1
# LOC_OS01G67340-cb003 = tested on: LOC_OS01G67340-cb003
# Method in brief: as §1
# LOC_OS01G70970-cb002 = tested on: LOC_OS01G70970-cb002
# Method in brief: as §1
# LOC_OS02G07810-cb001 = tested on: LOC_OS02G07810-cb001
# Method in brief: as §1
# LOC_OS02G08530-cb003 = tested on: LOC_OS02G08530-cb003
# Method in brief: as §1
# LOC_OS02G14120-cb001 = tested on: LOC_OS02G14120-cb001
# Method in brief: as §1
# LOC_OS02G17970-cb001 = tested on: LOC_OS02G17970-cb001
# Method in brief: as §1
# 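Further: purified Escherichia coli-expressed rice kinase domain construct.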
Structure (SMILES),thermal shift delta Tm (LOC_OS01G01410-cb001) [°C],thermal shift delta Tm (LOC_OS01G02750-cb003) [°C],thermal shift delta Tm (LOC_OS01G10900-cb004) [°C],thermal shift delta Tm (LOC_OS01G13800-cb001) [°C],thermal shift delta Tm (LOC_OS01G14860-cb001) [°C],thermal shift delta Tm (LOC_OS01G21960-cb002) [°C],thermal shift delta Tm (LOC_OS01G39600-cb002) [°C],thermal shift delta Tm (LOC_OS01G48390-cb002) [°C],thermal shift delta Tm (LOC_OS01G51400-cb002) [°C],thermal shift delta Tm (LOC_OS01G52050-cb004) [°C],thermal shift delta Tm (LOC_OS01G57100-cb003) [°C],thermal shift delta Tm (LOC_OS01G60330-cb001) [°C],thermal shift delta Tm (LOC_OS01G60700-cb002) [°C],thermal shift delta Tm (LOC_OS01G63280-cb003) [°C],thermal shift delta Tm (LOC_OS01G67340-cb003) [°C],thermal shift delta Tm (LOC_OS01G70970-cb002) [°C],thermal shift delta Tm (LOC_OS02G07810-cb001) [°C],thermal shift delta Tm (LOC_OS02G08530-cb003) [°C],thermal shift delta Tm (LOC_OS02G14120-cb001) [°C],thermal shift delta Tm (LOC_OS02G17970-cb001) [°C]
Cn1c(=O)c(Oc2ccc(F)cc2F)cc2cnc(NC(CCO)CCO)nc21,0.37,0.46,1.21,0.21,0.44,0.89,0.22,-0.01,-0.14,0.02,1.18,0.87,1.45,0.27,0.29,0.4,0.02,1.22,1.36,1
Nc1nccc(Oc2ccc3c(C(=O)Nc4cccc(C(F)(F)F)c4)cccc3c2)n1,0.89,1.42,0.88,1.39,3.82,1.43,0.93,1.13,0.12,1.04,1.31,1.99,0.86,7.54,0.91,0.71,0.76,0.59,1.14,1.47
O=c1cc(N2CCOCC2)oc2c(-c3ccccc3)cccc12,1.06,-0.94,3.69,0.14,0.93,0.79,0.29,1.24,0.33,0.42,0.48,1.07,1.31,0.43,-0.28,0.36,1.28,0.91,0.08,0.84
COc1ccc(Oc2cc(NCCC(F)(F)F)c3ncc(-c4ccc(C(=O)NC5CC5)c(C)c4)n3n2)c(F)c1F,0.28,1.7,-0.65,0.15,0.68,-0.46,1.84,0.14,0.75,1.81,-1.23,1.27,-0.2,0.82,1,0.18,1.17,0.66,-0.01,1.28
COc1nccnc1NS(=O)(=O)c1ccc(NC(=O)/C=C/c2ccc([N+](=O)[O-])s2)cc1 [Necrosulfonamide],1.29,0.21,2.42,1.27,0.78,0.24,-1.55,0.84,-0.04,0.81,-1.39,1.46,1.17,0.16,0.36,-0.61,1.4,0.83,-0.66,2.48
CCN1C(=O)CNc2ncc(-c3ccc(-c4nc[nH]n4)nc3C)nc21,0.49,-0.88,1.31,0.86,1.11,0.62,-1.87,0.34,-0.29,-1.26,1.53,0.57,0.53,-0.65,-0.28,0.01,0.72,0.04,-0.7,0.77
N#Cc1c(Oc2ccc(F)c(NC(=O)Cc3cccc(C(F)(F)F)c3)c2)ccc2nc(NC(=O)C3CC3)sc12,1,2.13,0.14,0.81,0.57,1.14,0.16,1.04,1.02,0.32,2.29,1.23,1.86,0.73,0.52,0.34,0.79,0.98,0.68,0.88
COc1cc2nccc(Oc3ccc(NC(=O)C4(C(=O)Nc5ccc(F)cc5)CC4)cc3)c2cc1OC [Cabozantinib malate (XL184)],0.01,0.45,0.03,0.12,0.34,0.57,0.26,3.62,0.63,0.38,1.34,0.89,1.35,0.47,0.53,0.57,1.09,1.12,0.46,0.98
CC#CC(=O)N1CC[C@@H](n2c(=O)n(-c3ccc(Oc4ccccc4)cc3)c3c(N)ncnc32)C1 [ONO-4059 (GS-4059) hydrochloride],0.39,0.39,0.14,-0.37,0.23,0.04,0.11,-0.2,-0.08,-0.56,0.49,0.71,0.99,-0.08,0.27,0.11,0.05,0.27,0.04,0.51
C[C@]1(O)C[C@@H](c2nc(-c3ccc4ccc(-c5ccccc5)nc4c3)c3c(N)nccn32)C1 [Linsitinib (OSI-906)],1.14,-0.88,0.14,0.82,0.26,0.9,1.68,0.41,0.44,-0.16,0.52,1.43,1.07,2.13,0.12,0.38,1.27,0.86,0.29,0.89
Cn1cc(-c2ccc3c(c2)CCN3C(=O)Cc2cccc(C(F)(F)F)c2)c2c(N)ncnc21,1.18,3.93,2.83,-0.12,0.47,0.33,0.17,0.89,-0.22,2.35,1.46,-0.42,0.15,9.43,3.52,0.54,0.74,1.06,3.86,0.57
CC(C)Nc1cc(-c2c[nH]c(C(=O)N[C@H](CO)c3cccc(Cl)c3)c2)c(Cl)cn1,6.3,1.26,0.37,0.75,5.82,1.37,1.63,1.24,0.12,2.18,2.03,1.73,1.28,0.91,1.23,0.59,1.19,1.18,1.13,1.49
CC1=C(C(=O)Nc2ccc3[nH]ncc3c2)C(c2ccc(F)cc2)NC(=O)N1 (stereo not given),0.44,1.19,0.21,0.88,0.96,0.9,0.5,0.28,0.23,4.76,2.16,0.38,0.62,0.82,0.41,0.4,-0.36,0.77,2.32,0.88
"Cc1[nH]c(/C=C2\C(=O)Nc3ccccc32)c(C)c1CCC(=O)O [Orantinib (TSU-68, SU6668)]",4.79,1.43,0.18,0.08,1.9,2.76,6.8,1.34,0.2,3.61,2.5,12.6,0.82,0.57,1.81,4.33,1.32,4.91,7.18,0.78
"Cc1cc(Nc2ncnc3ccc(NC4=NC(C)(C)CO4)cc23)ccc1Oc1ccn2ncnc2c1 [Irbinitinib (ARRY-380, ONT-380)]",0.46,-5.11,0.3,-0.06,-1.49,-0.98,-4.96,-0.78,-3.07,1.03,1.92,0.15,-0.86,-1.49,-1.04,-0.85,-0.86,0.22,0.7,0.09
CCn1cc(-c2ccnc3[nH]c(-c4cccc(CN(C)C)c4)cc23)c(-c2ccc(NC(=O)N(C)C)cc2)n1,0.68,2.48,1.01,0.47,2.81,0.73,0.91,1.28,0.51,0.87,1.51,0.61,1.18,2.91,0.66,0.18,0.49,1.02,6.39,1.01
COc1ccc(/C=C/C(=O)C2(C(=O)/C=C/c3ccc(OC)c(OC)c3)CCCCC2)cc1OC,0.52,0.5,1.18,0.16,0.18,0.55,0.02,0.51,0.07,0.63,2.18,0.27,0.41,0.1,0.3,0.31,0.4,1.47,0.46,0.38
NC(=O)c1ccc2nc(-c3ccc(Oc4ccc(Cl)cc4)cc3)[nH]c2c1 [Chk2 Inhibitor II (BML-277)],0.54,1.86,2.68,-0.46,0.95,0.75,0.45,1.43,0.88,1.84,-0.91,1.95,-0.56,0.87,1.05,0.31,-0.29,0.5,0.13,1.17
CC1(C)OCCn2c1nc1c(N3CCOCC3)nc(-c3cnc(N)nc3)nc12,2.4,0.54,1.05,0.07,0.3,1.06,0.85,0.14,0.12,0.62,-0.05,5.04,0.81,-0.02,0.53,1.29,0.49,1.45,0.72,0.78
Cc1ncc(CO)c(CO)c1O [Pyridoxine],-0.03,0.64,0.29,-0.11,0.24,0.13,-0.13,0.22,0.06,4.05,-0.85,-0.2,-0.29,-0.26,0.08,0.33,-0.63,0.26,0.41,0.66
CNS(=O)(=O)Nc1nccc(Cc2c(C)c3ccc(Oc4ncccn4)cc3oc2=O)c1F,0.15,1.63,0.11,0.82,0.18,0.68,-0.07,0.47,0.47,0.66,1.4,0.33,1.34,0.93,0.24,0.04,1.08,0.58,0.9,1.23
COc1ccc(-c2cc3c(C)nc(N)nc3n([C@H]3CC[C@H](OCCO)CC3)c2=O)cn1,0.74,0.7,0.3,0.31,0.17,0.57,0.34,0.57,0.45,0.16,2.79,0.98,0.9,0.37,0.23,0.14,1.27,1.09,1.12,0.63
O=C(Nc1cccc(Nc2ncc(Br)c(NCCc3cnc[nH]3)n2)c1)N1CCCC1,5.28,2.32,0.86,0.31,4.24,3.16,7.21,4.8,1.21,11.9,1.45,12.3,0.44,0.73,2,9.39,0.15,2.7,10.6,0.3
c1cncc(CN2CCC(n3ncc4c(N5CCOCC5)nc(-c5ccc6[nH]ccc6c5)nc43)CC2)c1,0.33,-0.32,0.65,0.33,0.21,0.55,0.03,0.18,0.45,-0.01,2.55,0.61,0.71,0.09,-0.04,0.4,0.62,0.57,0.15,0.27
Cc1ccc(Nc2cc(N[C@@H]3CCCC[C@@H]3N)nnc2C(N)=O)nc1C,1.14,1.56,0.34,0.15,4.3,1.71,0.06,0.5,0.36,4.19,2.34,1.23,1.25,0.77,0.39,2.01,0.12,2.54,5.04,1.48
